{"source": "the supplement of paper PMC8728848", "test_in_all_cases": "glycan array binding signal (z-score within array); higher = stronger binding", "conditions_in_all_cases": "glycan notation: IUPAC condensed, linker removed", "key": {"GalNAc(b1-4)Gal(b1-4)Glc": {"biological_target": "GalNAc(b1-4)Gal(b1-4)Glc", "in_short": "(§1)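 The Consortium for Functional Glycomics database supplied 3228 glycan arrays, of which those lacking an available protein sequence were dropped. The binding signal, a within-array Z-score, was averaged across arrays of the same protein sequence and across linkers. Negative scores can be read as non-binding.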"}, "GalNAc(b1-4)GlcNAc": {"biological_target": "GalNAc(b1-4)GlcNAc", "in_short": "as §1"}, "[1]": {"biological_target": "GalNAc(b1-4)GlcNAc(b1-3)GalNAc(b1-4)GlcNAc", "in_short": "as §1"}, "[2]": {"biological_target": "GlcNAc(b1-2)Man(a1-3)[GlcNAc(b1-2)Man(a1-6)]Man(b1-4)GlcNAc(b1-4)[Fuc(a1-6)]GlcNAc", "in_short": "as §1"}, "[3]": {"biological_target": "GlcNAc(b1-2)[GlcNAc(b1-6)]Man(a1-6)[GlcNAc(b1-2)Man(a1-3)]Man(b1-4)GlcNAc(b1-4)[Fuc(a1-6)]GlcNAc", "in_short": "as §1"}, "[4]": {"biological_target": "GlcNAc(b1-3)Gal(b1-4)GlcNAc(b1-2)[GlcNAc(b1-3)Gal(b1-4)GlcNAc(b1-6)]Man(a1-6)[GlcNAc(b1-3)Gal(b1-4)GlcNAc(b1-2)Man(a1-3)]Man(b1-4)GlcNAc(b1-4)GlcNAc", "in_short": "as §1"}, "[5]": {"biological_target": "GlcNAc(b1-3)Gal(b1-4)GlcNAc(b1-3)Gal(b1-4)GlcNAc(b1-2)Man(a1-3)[GlcNAc(b1-3)Gal(b1-4)GlcNAc(b1-3)Gal(b1-4)GlcNAc(b1-2)Man(a1-6)]Man(b1-4)GlcNAc(b1-4)GlcNAc", "in_short": "as §1"}, "[6]": {"biological_target": "GlcNAc(b1-3)Gal(b1-4)GlcNAc(b1-3)Gal(b1-4)GlcNAc(b1-3)Gal(b1-4)GlcNAc(b1-3)Gal(b1-4)GlcNAc(b1-2)[GlcNAc(b1-3)Gal(b1-4)GlcNAc(b1-3)Gal(b1-4)GlcNAc(b1-3)Gal(b1-4)GlcNAc(b1-3)Gal(b1-4)GlcNAc(b1-6)]Man(a1-6)[GlcNAc(b1-3)Gal(b1-4)GlcNAc(b1-3)Gal(b1-4)GlcNAc(b1-3)Gal(b1-4)GlcNAc(b1-3)Gal(b1-4)GlcNAc(b1-2)Man(a1-3)]Man(b1-4)GlcNAc(b1-4)[Fuc(a1-6)]GlcNAc", "in_short": "as §1"}, "GlcNAc(b1-6)GalNAc": {"biological_target": "GlcNAc(b1-6)GalNAc", "in_short": "as §1"}, "[7]": {"biological_target": "Neu5Ac(a2-3)Gal(b1-3)GlcNAc(b1-2)Man(a1-3)[Neu5Ac(a2-3)Gal(b1-3)GlcNAc(b1-2)Man(a1-6)]Man(b1-4)GlcNAc(b1-4)GlcNAc", "in_short": "as §1"}, "[8]": {"biological_target": "Neu5Ac(a2-3)Gal(b1-3)[Fuc(a1-4)]GlcNAc(b1-3)Gal(b1-3)[Fuc(a1-4)]GlcNAc", "in_short": "as §1"}, "[9]": {"biological_target": "Neu5Ac(a2-3)Gal(b1-4)GlcNAc(b1-2)Man(a1-3)[Neu5Ac(a2-3)Gal(b1-4)GlcNAc(b1-2)Man(a1-6)]Man(b1-4)GlcNAc(b1-4)[Fuc(a1-6)]GlcNAc", "in_short": "as §1"}, "[10]": {"biological_target": "Neu5Ac(a2-3)Gal(b1-4)GlcNAc(b1-2)[Neu5Ac(a2-3)Gal(b1-4)GlcNAc(b1-6)]Man(a1-6)[Neu5Ac(a2-3)Gal(b1-4)GlcNAc(b1-2)Man(a1-3)][GlcNAc(b1-4)]Man(b1-4)GlcNAc(b1-4)GlcNAc", "in_short": "as §1"}, "[11]": {"biological_target": "Neu5Ac(a2-3)Gal(b1-4)[Fuc(a1-3)]GlcNAc(b1-3)Gal", "in_short": "as §1"}, "[12]": {"biological_target": "Neu5Ac(a2-3)Gal(b1-4)[Fuc(a1-3)]GlcNAc6S", "in_short": "as §1"}, "[13]": {"biological_target": "Neu5Ac(a2-3)[GalNAc(b1-4)]Gal(b1-4)GlcNAc", "in_short": "as §1"}, "Neu5Ac(a2-6)Gal": {"biological_target": "Neu5Ac(a2-6)Gal", "in_short": "as §1"}, "[14]": {"biological_target": "Neu5Ac(a2-6)Gal(b1-4)GlcNAc(b1-2)Man(a1-3)[Neu5Ac(a2-3)Gal(b1-4)GlcNAc(b1-2)Man(a1-6)]Man(b1-4)GlcNAc(b1-4)GlcNAc", "in_short": "as §1"}, "[15]": {"biological_target": "Neu5Ac(a2-6)Gal(b1-4)GlcNAc(b1-2)Man(a1-6)[Gal(b1-4)GlcNAc(b1-2)Man(a1-3)]Man(b1-4)GlcNAc(b1-4)GlcNAc", "in_short": "as §1"}, "[16]": {"biological_target": "Neu5Ac(a2-6)Gal(b1-4)GlcNAc(b1-3)Gal(b1-4)GlcNAc(b1-3)Gal(b1-4)GlcNAc(b1-2)Man(a1-3)[Neu5Ac(a2-6)Gal(b1-4)GlcNAc(b1-3)Gal(b1-4)GlcNAc(b1-3)Gal(b1-4)GlcNAc(b1-2)Man(a1-6)]GalNAc", "in_short": "as §1"}, "[17]": {"biological_target": "Neu5Ac(a2-6)Gal(b1-4)GlcNAc(b1-6)GalNAc", "in_short": "as §1"}, "[18]": {"biological_target": "Neu5Ac(a2-8)Neu5Ac(a2-3)Gal(b1-3)GalNAc(b1-4)[Neu5Ac(a2-3)]Gal(b1-4)Glc", "in_short": "as §1"}, "[19]": {"biological_target": "Neu5Ac(a2-8)Neu5Ac(a2-3)Gal(b1-4)GlcNAc", "in_short": "as §1"}, "[20]": {"biological_target": "Neu5Ac(a2-8)Neu5Ac(a2-3)[Gal(b1-3)GalNAc(b1-4)]Gal(b1-4)Glc", "in_short": "as §1"}, "[21]": {"biological_target": "Neu5Gc(a2-3)Gal(b1-4)[Fuc(a1-3)]GlcNAc", "in_short": "as §1"}, "[22]": {"biological_target": "Neu5Gc(a2-8)Neu5Gc(a2-3)Gal(b1-4)GlcNAc(b1-3)Gal(b1-4)GlcNAc", "in_short": "as §1"}}, "note": "The full list was thinned out, with the strongest signals kept by preference."}
{"binder": "Erv46-EDTA (Saccharomyces cerevisiae), P39727 (protein) MKFLVNVALVFMVVYISYIYAAAPEHHHHHHDYDIPTTENLYFQGAMDSVVTRPQLVVDRDRHAKLELNMDVTFPSMPCDLVNLDIMDDSGEMQLDILDAGFTMSRLNSEGRPVGDATELHVGGNGDGTAPVNNDPNYCGPCYGAKDQSQNENLAQEEKVCCQDCDAVRSAYLEAGWAFFDGKNIEQCEREGYVSKINEHLNEGCRIKGSAQINRIQGNLHFAPGKPYQNAYGHFHDTSLYDKTSNLNFNHIINHLSFGKPIQSHSKLLGNDKRHGGAVVATSPLDGRQVFPDRNTHFHQFSYFAKIVPTRYEYLDNVVIETAQFSATFHSRPLAGGRDKDHPNTLHVRGGIPGMFVFFEMSPLKVINKEQ", "values": [{"measurement": "glycan array binding signal (z-score)", "setting": "GalNAc(b1-4)Gal(b1-4)Glc", "value": -0.674}, {"measurement": "glycan array binding signal (z-score)", "setting": "GalNAc(b1-4)GlcNAc", "value": 0.697}, {"measurement": "glycan array binding signal (z-score)", "setting": "[1]", "value": -0.443}, {"measurement": "glycan array binding signal (z-score)", "setting": "[2]", "value": 6.37}, {"measurement": "glycan array binding signal (z-score)", "setting": "[3]", "value": 1.14}, {"measurement": "glycan array binding signal (z-score)", "setting": "[4]", "value": 2.9}, {"measurement": "glycan array binding signal (z-score)", "setting": "[5]", "value": 3.36}, {"measurement": "glycan array binding signal (z-score)", "setting": "[6]", "value": 0.589}, {"measurement": "glycan array binding signal (z-score)", "setting": "GlcNAc(b1-6)GalNAc", "value": -0.565}, {"measurement": "glycan array binding signal (z-score)", "setting": "[7]", "value": 1.06}, {"measurement": "glycan array binding signal (z-score)", "setting": "[8]", "value": -0.483}, {"measurement": "glycan array binding signal (z-score)", "setting": "[9]", "value": 0.11}, {"measurement": "glycan array binding signal (z-score)", "setting": "[10]", "value": -0.335}, {"measurement": "glycan array binding signal (z-score)", "setting": "[11]", "value": -0.531}, {"measurement": "glycan array binding signal (z-score)", "setting": "[12]", "value": -0.585}, {"measurement": "glycan array binding signal (z-score)", "setting": "[13]", "value": 0.122}, {"measurement": "glycan array binding signal (z-score)", "setting": "Neu5Ac(a2-6)Gal", "value": -0.121}, {"measurement": "glycan array binding signal (z-score)", "setting": "[14]", "value": -0.318}, {"measurement": "glycan array binding signal (z-score)", "setting": "[15]", "value": -0.053}, {"measurement": "glycan array binding signal (z-score)", "setting": "[16]", "value": 3.54}, {"measurement": "glycan array binding signal (z-score)", "setting": "[17]", "value": -0.855}, {"measurement": "glycan array binding signal (z-score)", "setting": "[18]", "value": -0.029}, {"measurement": "glycan array binding signal (z-score)", "setting": "[19]", "value": -0.501}, {"measurement": "glycan array binding signal (z-score)", "setting": "[20]", "value": -0.605}, {"measurement": "glycan array binding signal (z-score)", "setting": "[21]", "value": 0.625}, {"measurement": "glycan array binding signal (z-score)", "setting": "[22]", "value": -0.449}]}
